Drawing on PubChem BioAssay, this text covers composite z-score and z-score for 5 molecules.

Calls of active or inactive are those of the source.

Experiment [1] concerns PRMT1 (protein arginine N-methyltransferase 1). The experiment in a line: small molecules binding arginine methyltransferase PRMT1 – biochemical, small-molecule microarray, 635 nm fluorescence, primary screen (AID 1088).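 Also: binding of Prmt1 protein to compounds spotted on small-molecule microarray slides.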 The following applies: higher = more signal.
The nature of experiment [2]: growth effects on S. cerevisiae YJM789 – YJM789 clinical isolate, OD600, 24 h, basal, primary screen (AID 1089).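 Also: growth of clinical yeast isolate S. cerevisiae YJM 789 seeded 1000 cells per well; test concentration not given here.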 The following applies: higher = more signal, called active from +8 up or from −8 down.
Experiment [3] is described as follows: S. pombe growth modifiers, basal conditions – strain 972, OD600, 24 h, no modulator, primary screen (AID 1090).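 Also: basal condition with compound alone and no growth modifier present; test concentration not given here.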 The following applies: S. pombe 972 growth, higher = more signal, called active from +8 up or from −8 down.
Experiment [4] can be described thus: budding yeast growth modifiers under rapamycin – strain BY4716, OD600, 96 h, primary screen (AID 1091). Also: test concentration not given here. The following applies: S. cerevisiae BY4716 + rapamycin, higher = more signal, called active from +8 up or from −8 down.
The target in experiment [5] is Torsin-1A-interacting protein 2 (Homo sapiens) (UniProt Q8NFQ8). The experiment in a line: small molecules binding lysate-expressed LULL1 – cell lysate, human LULL1 lysate, 635/667 nm fluorescence, primary screen (AID 1092).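 Also: probe is lysate of COS7 cells overexpressing human LULL1; score merges per-feature 667 nm fluorescence with signal-to-noise.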 The following applies: small-molecule microarray, hLULL1 lysate binding, 635 nm fluorescence; higher = more signal.
Chain of Torsin-1A-interacting protein 2 (Homo sapiens) (Q8NFQ8 whole entry, looked up): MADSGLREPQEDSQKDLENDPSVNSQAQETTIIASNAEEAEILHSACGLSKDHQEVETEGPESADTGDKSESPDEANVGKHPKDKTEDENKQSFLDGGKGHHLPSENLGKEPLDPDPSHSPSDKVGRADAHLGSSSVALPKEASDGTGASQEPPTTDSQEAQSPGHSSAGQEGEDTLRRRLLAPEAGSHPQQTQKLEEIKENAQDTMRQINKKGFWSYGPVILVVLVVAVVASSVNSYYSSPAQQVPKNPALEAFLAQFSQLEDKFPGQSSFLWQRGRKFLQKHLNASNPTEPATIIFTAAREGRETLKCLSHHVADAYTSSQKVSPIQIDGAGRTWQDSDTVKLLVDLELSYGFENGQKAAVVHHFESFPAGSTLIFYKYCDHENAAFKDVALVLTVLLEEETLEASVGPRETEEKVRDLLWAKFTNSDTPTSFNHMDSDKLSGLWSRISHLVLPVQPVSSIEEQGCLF
Experiment [6] is described as follows: optical density change of DRC41 E. coli – strain DRC41, OD650, 24 h, E. coli filamentation project, primary screen (AID 1093).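 Also: MC1000 strain lacking acrAB efflux and sulA so SOS filamentation is blocked; test concentration not given here.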 The following applies: E. coli DRC41 growth, higher = more signal, called active from +8 up or from −8 down.
The nature of experiment [7]: probe aLefty2 binding to arrayed compounds – biochemical, biotinylated probe, 635/667 nm fluorescence, primary screen (AID 1094).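 Also: score merges spot fluorescence near 667 nm with spot signal-to-noise ratio.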 The following applies: small-molecule microarray, higher = more signal.
In experiment [8] the test system is Noggin (protein binding on small-molecule microarray). The experiment in a line: small molecules binding Noggin protein – biochemical, 635/667 nm fluorescence, primary screen (AID 1095).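 Also: score merges 667 nm feature fluorescence with signal to noise over triplicate slides.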 The following applies: 635 nm fluorescence, higher = more signal.
Experiment [9] has as its target Neurogenic locus notch homolog protein 3 (Homo sapiens) (UniProt Q9UM47). Briefly: small molecules binding NOTCH3 protein – biochemical, 635/667 nm fluorescence, primary screen (AID 1096). The following applies: small-molecule microarray, 635 nm fluorescence, higher = more signal.
Experiment [10] can be described thus: probe aEGFR binding to arrayed compounds – biochemical, biotinylated probe, 635/667 nm fluorescence, primary screen (AID 1097).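 Also: probe is a biotinylated anti-EGFR antibody binding compounds printed on slides; score combines fluorescence near 667 nm and signal to noise of each spot.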 The following applies: small-molecule microarray, higher = more signal.
In experiment [11] the test system is Plasmodium falciparum Sir2 (PF13_0152, Sir2A). Briefly: Plasmodium falciparum Sir2A binding compounds – biochemical, small-molecule microarray, 635 nm fluorescence, primary screen (AID 1098).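 Also: score merges spot fluorescence intensity with its signal-to-noise ratio.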 The following applies: fluorescence 635 nm, higher = more signal.
A short description of experiment [12]: probe aDKK1 binding to arrayed compounds – biochemical, biotinylated probe, 635/667 nm fluorescence, primary screen (AID 1099).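 Also: score merges 667nm spot fluorescence with signal to noise across triplicate slides; reference of the scale not given here.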 The following applies: small-molecule microarray, higher = more signal.
Experiment [13] is described as follows: probe aCHRDL2 binding to arrayed compounds – biochemical, biotinylated probe, 635/667 nm fluorescence, primary screen (AID 1100). The following applies: small-molecule microarray, higher = more signal.
Experiment [14] can be described thus: change in splice reporter luminescence, either direction, cell-based, HEK293, spliceosome inhibition project, primary screen (AID 1101).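 Also: HEK293 cells carrying a splicing-competent luciferase reporter gene; test concentration not given here.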 The following applies: HEK293 splicing luciferase reporter, 24 h, higher = more signal, called active from +8 up or from −8 down. Background: Reporter assays use an easily measured gene product as a stand-in for the process of interest.

Experiment [15] addresses Fibroblast growth factor 10 (Homo sapiens) (UniProt O15520). Briefly: compounds binding fibroblast growth factor 10 – biochemical, small-molecule microarray, 635 nm fluorescence, primary screen (AID 1102). The following applies: FGF10 binding, fluorescence 635 nm, higher = more signal.
The subject of experiment [16] is glycogen synthase kinase-3 (GSK3A per assay name; protocol says GSK3B). Briefly: compounds binding glycogen synthase kinase-3 – biochemical, small-molecule microarray, 635 nm fluorescence, GSK3A, primary screen (AID 1103). Also: the record names both GSK3A and GSK3B. The following applies: fluorescence 635 nm, higher = more signal.
Experiment [17] deals with Epidermal growth factor receptor (Homo sapiens) (UniProt P00533). The experiment in a line: compounds binding epidermal growth factor receptor – biochemical, small-molecule microarray, 635 nm fluorescence, primary screen (AID 1104).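 Also: score merges 667 nm emission intensity with spot signal to noise over triplicate slides.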 The following applies: EGFR binding, higher = more signal.
Chain of Epidermal growth factor receptor (Homo sapiens) (P00533 whole entry, looked up): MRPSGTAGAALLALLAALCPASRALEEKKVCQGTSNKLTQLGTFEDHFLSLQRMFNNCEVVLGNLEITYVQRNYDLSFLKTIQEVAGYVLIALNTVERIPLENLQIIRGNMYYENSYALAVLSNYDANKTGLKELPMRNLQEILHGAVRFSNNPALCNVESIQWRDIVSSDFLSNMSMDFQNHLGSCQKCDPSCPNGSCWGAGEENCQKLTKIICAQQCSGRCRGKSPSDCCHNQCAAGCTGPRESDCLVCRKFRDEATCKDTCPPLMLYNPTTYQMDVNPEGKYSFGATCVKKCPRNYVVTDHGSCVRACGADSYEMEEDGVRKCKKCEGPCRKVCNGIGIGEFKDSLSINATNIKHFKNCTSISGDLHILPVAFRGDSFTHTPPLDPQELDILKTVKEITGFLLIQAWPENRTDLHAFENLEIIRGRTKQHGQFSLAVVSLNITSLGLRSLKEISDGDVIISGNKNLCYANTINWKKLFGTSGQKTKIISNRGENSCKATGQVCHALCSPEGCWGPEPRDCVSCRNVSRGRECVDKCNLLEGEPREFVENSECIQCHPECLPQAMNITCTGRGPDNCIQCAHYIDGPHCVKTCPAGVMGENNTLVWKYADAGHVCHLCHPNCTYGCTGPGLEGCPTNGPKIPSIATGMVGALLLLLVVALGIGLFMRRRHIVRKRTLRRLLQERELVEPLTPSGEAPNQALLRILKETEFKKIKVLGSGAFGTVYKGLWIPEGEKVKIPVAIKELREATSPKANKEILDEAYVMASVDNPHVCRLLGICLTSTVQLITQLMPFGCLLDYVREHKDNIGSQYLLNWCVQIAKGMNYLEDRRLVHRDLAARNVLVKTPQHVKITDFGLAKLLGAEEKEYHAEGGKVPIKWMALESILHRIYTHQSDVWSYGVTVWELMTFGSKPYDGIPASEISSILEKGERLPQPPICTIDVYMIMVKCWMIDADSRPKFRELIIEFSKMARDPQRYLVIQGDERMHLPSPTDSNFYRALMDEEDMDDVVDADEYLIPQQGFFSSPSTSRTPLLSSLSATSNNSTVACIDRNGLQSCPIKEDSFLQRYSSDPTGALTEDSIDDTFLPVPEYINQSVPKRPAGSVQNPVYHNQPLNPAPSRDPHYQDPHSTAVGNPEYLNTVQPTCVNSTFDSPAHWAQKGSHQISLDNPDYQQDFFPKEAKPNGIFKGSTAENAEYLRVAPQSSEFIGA
Experiment [18] concerns the target Follistatin-related protein 3 (Homo sapiens) (UniProt O95633). Briefly: compounds binding follistatin-related protein 3 – biochemical, small-molecule microarray, 635 nm fluorescence, primary screen (AID 1105).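 Also: score merges emission near 667 nm and signal to noise per printed spot across three slides.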 The following applies: FSTL3 binding, higher = more signal.
Experiment [19] addresses Dickkopf-related protein 1 (Homo sapiens) (UniProt O94907). The experiment in a line: small molecules binding DKK1 protein – biochemical, small-molecule microarray, 635 nm fluorescence scan, primary screen (AID 1106).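 Also: score merges emission near 667 nm with signal to noise over three replicate slides.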 The following applies: higher = more signal.
In experiment [20] the test system is Inhibin beta A chain (activin A). Briefly: small molecules binding activin A – biochemical, small-molecule microarray, 635 nm fluorescence scan, primary screen (AID 1107).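 Also: mouse activin A protein probed at 4.33 µg/mL on printed slides; score merges bound-protein fluorescence near 667 nm with spot signal-to-noise.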 The following applies: INHBA, higher = more signal.

Chain of Neurogenic locus notch homolog protein 3 (Homo sapiens) (Q9UM47 whole entry, looked up): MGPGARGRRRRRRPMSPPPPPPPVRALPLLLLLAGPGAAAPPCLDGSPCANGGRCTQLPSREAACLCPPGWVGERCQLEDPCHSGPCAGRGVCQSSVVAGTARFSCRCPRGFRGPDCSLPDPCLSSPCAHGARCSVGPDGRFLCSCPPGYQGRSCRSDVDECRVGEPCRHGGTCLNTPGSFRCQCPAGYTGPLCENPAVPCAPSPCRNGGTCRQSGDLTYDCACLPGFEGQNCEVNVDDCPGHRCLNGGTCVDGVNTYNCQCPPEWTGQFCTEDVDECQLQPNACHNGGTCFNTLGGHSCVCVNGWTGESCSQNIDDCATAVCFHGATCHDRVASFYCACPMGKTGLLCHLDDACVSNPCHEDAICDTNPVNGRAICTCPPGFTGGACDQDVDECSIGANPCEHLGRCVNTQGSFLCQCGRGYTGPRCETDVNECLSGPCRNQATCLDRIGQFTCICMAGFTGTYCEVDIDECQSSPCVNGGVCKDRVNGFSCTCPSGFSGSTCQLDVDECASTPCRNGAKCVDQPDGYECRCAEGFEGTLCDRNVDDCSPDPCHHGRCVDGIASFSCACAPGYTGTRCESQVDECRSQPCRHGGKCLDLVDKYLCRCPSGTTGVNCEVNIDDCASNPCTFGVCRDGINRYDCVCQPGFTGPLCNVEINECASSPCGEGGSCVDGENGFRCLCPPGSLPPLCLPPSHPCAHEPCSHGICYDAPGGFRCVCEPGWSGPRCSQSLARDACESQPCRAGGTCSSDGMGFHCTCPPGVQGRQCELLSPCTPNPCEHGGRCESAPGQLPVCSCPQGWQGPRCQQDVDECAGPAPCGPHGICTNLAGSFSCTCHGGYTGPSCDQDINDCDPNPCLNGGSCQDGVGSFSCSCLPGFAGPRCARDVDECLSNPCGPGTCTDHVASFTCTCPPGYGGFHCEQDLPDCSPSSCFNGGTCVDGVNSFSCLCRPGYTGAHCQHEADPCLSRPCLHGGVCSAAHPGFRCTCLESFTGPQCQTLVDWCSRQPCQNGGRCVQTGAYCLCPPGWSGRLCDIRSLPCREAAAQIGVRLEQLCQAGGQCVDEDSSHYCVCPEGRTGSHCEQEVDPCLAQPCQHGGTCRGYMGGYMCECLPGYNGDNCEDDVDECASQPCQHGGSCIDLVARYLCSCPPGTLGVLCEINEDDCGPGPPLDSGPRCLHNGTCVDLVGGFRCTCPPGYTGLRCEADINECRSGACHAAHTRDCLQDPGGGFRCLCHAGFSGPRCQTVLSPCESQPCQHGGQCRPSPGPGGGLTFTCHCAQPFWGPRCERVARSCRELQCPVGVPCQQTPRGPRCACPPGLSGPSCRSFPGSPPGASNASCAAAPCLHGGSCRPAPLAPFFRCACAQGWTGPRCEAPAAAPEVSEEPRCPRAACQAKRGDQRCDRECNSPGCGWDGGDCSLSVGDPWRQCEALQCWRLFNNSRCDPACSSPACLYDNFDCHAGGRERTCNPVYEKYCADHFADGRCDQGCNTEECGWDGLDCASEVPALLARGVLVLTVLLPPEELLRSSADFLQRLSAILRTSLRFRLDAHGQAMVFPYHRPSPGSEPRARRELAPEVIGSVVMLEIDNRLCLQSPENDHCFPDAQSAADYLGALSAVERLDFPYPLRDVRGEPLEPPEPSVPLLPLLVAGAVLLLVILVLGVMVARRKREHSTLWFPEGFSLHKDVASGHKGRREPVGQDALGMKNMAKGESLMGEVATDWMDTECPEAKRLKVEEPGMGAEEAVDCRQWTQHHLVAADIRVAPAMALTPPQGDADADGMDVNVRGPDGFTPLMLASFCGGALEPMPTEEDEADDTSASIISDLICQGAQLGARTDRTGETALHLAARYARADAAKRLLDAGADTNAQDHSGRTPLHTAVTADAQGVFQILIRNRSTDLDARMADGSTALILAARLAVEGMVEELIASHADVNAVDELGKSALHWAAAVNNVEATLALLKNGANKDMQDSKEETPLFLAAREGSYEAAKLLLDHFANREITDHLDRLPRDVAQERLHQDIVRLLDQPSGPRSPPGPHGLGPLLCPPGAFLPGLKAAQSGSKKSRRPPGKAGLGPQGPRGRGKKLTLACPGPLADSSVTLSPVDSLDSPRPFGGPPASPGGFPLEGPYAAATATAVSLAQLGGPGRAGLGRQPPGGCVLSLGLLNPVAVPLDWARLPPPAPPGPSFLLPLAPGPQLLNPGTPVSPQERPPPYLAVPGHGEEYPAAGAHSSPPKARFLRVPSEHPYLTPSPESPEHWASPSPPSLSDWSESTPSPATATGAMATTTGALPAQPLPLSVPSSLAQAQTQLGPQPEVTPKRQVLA
Chain of Follistatin-related protein 3 (Homo sapiens) (O95633 whole entry, looked up): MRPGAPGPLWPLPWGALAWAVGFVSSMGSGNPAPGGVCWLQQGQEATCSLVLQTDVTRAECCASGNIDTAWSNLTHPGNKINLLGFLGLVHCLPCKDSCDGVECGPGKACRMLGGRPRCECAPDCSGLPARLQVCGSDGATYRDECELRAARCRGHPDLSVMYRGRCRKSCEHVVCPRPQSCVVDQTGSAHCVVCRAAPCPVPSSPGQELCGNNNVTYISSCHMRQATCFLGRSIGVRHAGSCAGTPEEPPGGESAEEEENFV
Chain of Fibroblast growth factor 10 (Homo sapiens) (O15520 whole entry, looked up): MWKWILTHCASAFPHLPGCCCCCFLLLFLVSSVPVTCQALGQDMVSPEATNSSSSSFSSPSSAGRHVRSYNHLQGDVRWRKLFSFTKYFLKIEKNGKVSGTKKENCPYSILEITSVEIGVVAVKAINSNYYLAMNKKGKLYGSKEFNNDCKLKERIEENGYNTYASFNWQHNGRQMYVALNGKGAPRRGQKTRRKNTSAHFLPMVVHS
Chain of Dickkopf-related protein 1 (Homo sapiens) (O94907 whole entry, looked up): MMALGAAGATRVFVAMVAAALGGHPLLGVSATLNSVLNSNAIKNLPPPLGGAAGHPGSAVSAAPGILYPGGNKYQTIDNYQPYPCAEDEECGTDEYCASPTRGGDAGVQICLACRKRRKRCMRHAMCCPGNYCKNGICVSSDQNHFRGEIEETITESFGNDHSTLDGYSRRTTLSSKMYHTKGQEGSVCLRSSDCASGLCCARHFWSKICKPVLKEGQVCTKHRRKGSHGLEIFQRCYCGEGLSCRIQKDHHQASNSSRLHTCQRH

For the molecule `COc1cc2c(cc1O)C(c1cccs1)N(Cc1cc3c(cc1Br)OCO3)CC2` (stereo not given), the composite z-score in [1] came out at 1.53; in experiment [5], 3.45; in experiment [7] it was 0.183; in experiment [8], 0.289; in experiment [9], 1.07; in experiment [10] it was 0.0778. The composite z-score in experiment [11] stood at 1.5; in experiment [12], 0.421; in experiment [13] it was 0.726; in [15], 1.47; in experiment [16], 1.32; in [17], 0.345. The results for the composite z-score in experiment [18], in experiment [19] and in experiment [20] were 1.13, 0.449 and 0.632, respectively. In addition, the z-score was -0.592 (inactive) in [2]; -4.96 (inactive) in experiment [3]; -0.859 (inactive) in experiment [4]; -1.45 (inactive) in experiment [6]; -0.0664 (inactive) in [14].
As for `COc1ccc([Si](C)(C)[C@H]2[C@H](CC(=O)N3Cc4ccccc4C[C@H]3CO)O[C@@]3(C(=O)N(Cc4ccc(N5CCOC5=O)cc4)c4ccccc43)[C@@H]2C)cc1`, the composite z-score in experiment [1] was 1.57; in [5] it was 1.25; in [7], -0.123; in experiment [8], 1.46; in [9], 1.11; in experiment [10], -0.022. In addition, the composite z-score in experiment [11] was 0.149; in experiment [12], -0.161; in experiment [13], -0.345; in experiment [15], 0.878; in [16] it was 0.676; in experiment [17], 1.03. Further, the results for the composite z-score in experiment [18], in experiment [19] and in experiment [20] were 1.04, 0.929 and 1.05, respectively. For the same molecule, the z-score is -1.31 (inactive) in experiment [2]; -0.053 (inactive) in experiment [3]; 2.17 (inactive) in experiment [4]; -0.167 (inactive) in experiment [6]; -0.817 (inactive) in experiment [14].
`Oc1ccc2cc[n+](Cc3cc4c(cc3Br)OCO4)cc2c1`: the composite z-score in experiment [1] is 0.621; in [5] it was -0.252; in experiment [7], 0.0894; in experiment [8] it was -0.883; in experiment [9], -1.11; in experiment [10], -0.211. The composite z-score in experiment [11] was -1.19; in experiment [12] it was 0.144; in [13], 0.452; in experiment [15] it was -0.633; in experiment [16] it was -1.16; in experiment [17], -0.243. Also, the composite z-score in experiment [18] is -0.456; in experiment [19] it was -0.14; in [20] it was 0.398. The z-score is 1.07 (inactive) in [2]; -1.41 (inactive) in experiment [3]; 0.645 (inactive) in experiment [4]; -0.603 (inactive) in [6]; -0.95 (inactive) in experiment [14].
On to `NC(=O)NCC#Cc1ccc2c(c1)[C@]1(C(=O)N2)[C@H](c2ccccc2OCCO)N2[C@H](c3ccccc3)[C@H](c3ccccc3)OC(=O)[C@H]2[C@@H]1C(=O)NC[C@H](O)c1ccccc1`, for which the composite z-score was 0.415 in experiment [1]; 1.06 in experiment [5]; 0.448 in experiment [7]; -0.0053 in experiment [8]; -0.112 in experiment [9]; -0.162 in [10]. The composite z-score in experiment [11] is 0.342; in [12], -0.224; in experiment [13], 0.699; in [15] it was -0.491; in [16], -0.659; in [17], -0.895. For the same molecule, the composite z-score is -0.355 in [18], -0.548 in experiment [19] and 0.472 in experiment [20]. For the same molecule, the z-score was 1.5 (inactive) in experiment [2]; 1.32 (inactive) in [3]; 3.89 (inactive) in [4]; 2.36 (inactive) in experiment [6]; -1.14 (inactive) in experiment [14].
Take `CC(c1ccccc1)C(O)C1C=CC2C(=O)N(C)C(=O)C2N1Nc1ccccc1` (stereo not given): the composite z-score was 1.33 in [1]; 2.99 in [5]; 0.445 in experiment [7]; -0.194 in experiment [8]; 1.14 in experiment [9]; 0.0849 in experiment [10]. Besides, the composite z-score in [11] was 1.25; in [12], 1.04; in experiment [13], 1.2; in [15] it was 0.663; in experiment [16], 0.515; in [17] it was 0.0188. The composite z-score is 0.359 in [18], -0.452 in experiment [19] and 0.965 in experiment [20]. For the same molecule, the z-score is 0.188 (inactive) in [2]; 0.669 (inactive) in experiment [3]; 0.419 (inactive) in [4]; -0.689 (inactive) in experiment [6]; 1.31 (inactive) in experiment [14].
